The nature of assay [1]: qHTS assay to identify small molecule antagonists of the peroxisome proliferator-activated receptor gamma (PPARg) signaling pathway - cell viability counter screen (AID 743194). Also: nearly all actives have a fitted effect of over 55% in size. In short, it runs like this:
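Viability was measured as CellTiter-Glo luminescence in GeneBLAzer PPARg UAS-bla HEK293H cells. These cells had been exposed 17 h at 37 C to compounds together with rosiglitazone at 50 nM final, with the beta-lactamase readout taken in the same wells.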
Background: In qHTS, concentration-response curves come from the screen itself.

Assay [2] can be described thus: qHTS assay for small molecule agonists of the antioxidant response element (ARE) signaling pathway - cell viability counter screen (AID 743203; calls by dose curve; also: nearly all actives have a fitted effect of over 55% in size). In short, it runs like this: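 ATP content via CellTiter-Glo luminescence served as the viability measure. Cells: ARE-bla HepG2, 2,000 per well. Exposure: 16 hrs, 37C/5% CO2.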
Assay [3] can be described thus: qHTS assay for small molecule activators of the heat shock response signaling pathway - cell viability counter screen (AID 743209). Also: nearly all actives have a fitted effect of over 50% in size. In short, it runs like this:
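Compounds dissolved in DMSO were added to overnight-plated HSE-bla HeLa cells and left 5 h at 37 C. Cell viability was quantified by luminescence using CellTiter-Glo.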

A short description of assay [4]: qHTS assay for small molecule activators of the heat shock response signaling pathway (AID 743210; active = well fitted activation curve with a large enough effect in the signal ratio in the repeat runs, with a control signal flat, not every such curve was filed as active; the % refers to the signal ratio;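 also: HeLa cells with beta-lactamase reporter driven by heat shock elements; series mostly up to about 63 µM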). The essentials: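 Fluorescence from a cleaved B/G FRET substrate (2.5 h, room temp) reports HSE-driven beta-lactamase in HeLa cells treated 5 h at 37 C with DMSO-dissolved compounds.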
A short description of assay [5]: qHTS assay to identify small molecule agonists of the peroxisome proliferator-activated receptor delta (PPARd) signaling pathway - cell viability counter screen (AID 743211). Also: nearly all actives have a fitted effect of over 55% in size. The essentials: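 HEK293H PPARd-bla, 3000 cells/well; 5 h preincubation 37C/5% CO2; cpd in DMSO, 17 h 37C; B/G FRET substrate 2 h RT; CellTiter-Glo 30 min RT, luminescence.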
Assay [6] is described as follows: qHTS assay to identify small molecule agonists of the farnesoid-X-receptor (FXR) signaling pathway - cell viability counter screen (AID 743218). Also: nearly all actives have a fitted effect of over 45% in size. In short, it runs like this:
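Quantitative HTS counter screen measuring ATP-based viability via CellTiter-Glo luminescence in HEK 293T cells carrying a UAS-driven beta-lactamase reporter, after 16 h compound exposure at 37 C.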

Assay [7] is described as follows: qHTS assay to identify small molecule antagonists of the farnesoid-X-receptor (FXR) signaling pathway - cell viability counter screen (AID 743221; active = well fitted cell-killing curve with a large enough effect in the repeat runs, not every such curve was filed as active; also: nearly all actives have a fitted effect of over 50% in size). The essentials:
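Luminescence from CellTiter-Glo measures cytotoxicity in GeneBLAzer FXR-UAS-bla HEK 293T cells. Cells were exposed to compounds with 50 uM chenodeoxycholic acid (final) for 16 h at 37 C, in wells also used for the reporter readout.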

Assay [8] concerns the target Vitamin D3 receptor (Homo sapiens) (UniProt P11473). The assay can be described thus: qHTS assay to identify small molecule agonists of the vitamin D receptor (VDR) signaling pathway (AID 743222; calls by dose curve). In short, it runs like this: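 Tox21 cell reporter format: VDR-bla line, 16 h compound exposure in 5% CO2 at 37C, then fluorescence intensity after 2 h with LiveBLAzer B/G FRET substrate.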

For assay [9] the target is unchanged. In words: qHTS assay to identify small molecule antagonists of the vitamin D receptor (VDR) signaling pathway (AID 743223; active = well fitted inhibition curve with a large enough effect in the signal ratio in the repeat runs, not every such curve was filed as active; the % refers to the signal ratio). In short, it runs like this: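 Antagonist mode uses 1alpha,25-dihydroxyvitamin D3 at 3 nM final as stimulus. VDR-bla cells receive compounds in DMSO, incubate 16 h at 37C, then a beta-lactamase FRET substrate for 2 h at room temperature before fluorescence measurement.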

A short description of assay [10]: qHTS assay to identify aromatase inhibitors - cell viability counter screen (AID 743084).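 Also: cells stimulated with testosterone during compound exposure; nearly all actives have a fitted effect of over 55% in size.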
For assay [11], the target named is Peroxisome proliferator-activated receptor gamma (Homo sapiens) (UniProt P37231). The assay can be described thus: qHTS assay to identify small molecule agonists of the peroxisome proliferator-activated receptor gamma (PPARg) signaling pathway (AID 743094; active = well fitted activation curve with a large enough effect in the signal ratio in the repeat runs, not every such curve was filed as active; the % refers to the signal ratio). In short, it runs like this: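 Agonism was assessed in a beta-lactamase reporter system, HEK293H cells with a stably integrated UAS-bla construct under PPARg control; the 17 h treatment at 37C preceded a 1 h room-temperature FRET substrate read.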
Peroxisome proliferator-activated receptor gamma (Homo sapiens), sequence (P37231 whole entry, looked up): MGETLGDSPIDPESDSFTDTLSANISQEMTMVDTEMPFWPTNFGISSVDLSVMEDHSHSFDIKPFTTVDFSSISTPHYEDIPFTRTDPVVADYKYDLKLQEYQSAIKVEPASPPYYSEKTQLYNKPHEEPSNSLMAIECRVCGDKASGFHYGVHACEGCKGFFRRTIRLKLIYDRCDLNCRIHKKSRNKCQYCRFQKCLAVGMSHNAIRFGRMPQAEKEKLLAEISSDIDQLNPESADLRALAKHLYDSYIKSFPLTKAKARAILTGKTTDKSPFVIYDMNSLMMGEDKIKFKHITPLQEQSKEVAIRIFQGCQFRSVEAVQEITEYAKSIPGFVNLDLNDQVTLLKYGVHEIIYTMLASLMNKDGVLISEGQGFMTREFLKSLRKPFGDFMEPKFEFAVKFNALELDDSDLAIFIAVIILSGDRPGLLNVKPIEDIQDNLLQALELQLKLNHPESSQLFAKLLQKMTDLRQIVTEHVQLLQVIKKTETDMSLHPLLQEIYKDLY

Assay [12] shares this target. In words: qHTS assay to identify small molecule antagonists of the peroxisome proliferator-activated receptor gamma (PPARg) signaling pathway (AID 743191; calls by dose curve; also: series mostly up to about 63 µM; nearly all actives have a fitted effect of over 30% in size). In short, it runs like this: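 Beta-lactamase reporter under UAS control in HEK293H PPARg-bla cells; compound treatment 17 h at 37C. Read-out: fluorescence intensity after 1 h room-temperature incubation with LiveBLAzer B/G FRET substrate.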

Assay [13] can be described thus: qHTS assay for small molecule agonists of the antioxidant response element (ARE) signaling pathway (AID 743202; active = well fitted activation curve with a large enough effect in the signal ratio in the repeat runs, not every such curve was filed as active; the % refers to the signal ratio; also: potency is read from the fitted curve at half-maximal effect). In short, it runs like this: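 Beta-lactamase reporter activity, read as fluorescence intensity, reflects ARE/Nrf2 pathway induction in HepG2 cells after 16 h compound exposure at 37 C; substrate loading was 2 h at room temperature.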
Assay [14] addresses Peroxisome proliferator-activated receptor delta (Homo sapiens) (UniProt Q03181). In words: qHTS assay to identify small molecule agonists of the peroxisome proliferator-activated receptor delta (PPARd) signaling pathway (AID 743212; calls by dose curve). The essentials:
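Steps: seed PPARd-bla HEK293H cells; incubate 5 h, 37 C, 5% CO2; add compounds in DMSO; incubate, 37 C; add LiveBLAzer B/G FRET substrate; hold 2 h at room temperature; measure fluorescence.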

Assay [15] is described as follows: qHTS assay to identify small molecule antagonists of the peroxisome proliferator-activated receptor delta (PPARd) signaling pathway - cell viability counter screen (AID 743213). Also: nearly all actives have a fitted effect of over 50% in size. The essentials: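 Agonist-stimulated (L165041, 300 nM final) HEK293H PPARd UAS-bla cells are exposed to compounds for 17 h at 37 C, and ATP-based luminescence (CellTiter-Glo) from the same wells reports cytotoxicity.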

The target of assay [16] is Peroxisome proliferator-activated receptor delta (Homo sapiens) (UniProt Q03181). The assay can be described thus: qHTS assay to identify small molecule antagonists of the peroxisome proliferator-activated receptor delta (PPARd) signaling pathway (AID 743215; active = well fitted inhibition curve with a large enough effect in the signal ratio in the repeat runs, not every such curve was filed as active; the % refers to the signal ratio; also: series mostly up to about 62 µM). The essentials: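 Here, a reporter line (HEK293H, beta-lactamase under a UAS) measures PPARd signaling. Compounds are tested against agonist L165041 at 300 nM final concentration over 17 h at 37 C, with fluorescence read after substrate.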
Peroxisome proliferator-activated receptor delta (Homo sapiens), sequence (Q03181 whole entry, looked up): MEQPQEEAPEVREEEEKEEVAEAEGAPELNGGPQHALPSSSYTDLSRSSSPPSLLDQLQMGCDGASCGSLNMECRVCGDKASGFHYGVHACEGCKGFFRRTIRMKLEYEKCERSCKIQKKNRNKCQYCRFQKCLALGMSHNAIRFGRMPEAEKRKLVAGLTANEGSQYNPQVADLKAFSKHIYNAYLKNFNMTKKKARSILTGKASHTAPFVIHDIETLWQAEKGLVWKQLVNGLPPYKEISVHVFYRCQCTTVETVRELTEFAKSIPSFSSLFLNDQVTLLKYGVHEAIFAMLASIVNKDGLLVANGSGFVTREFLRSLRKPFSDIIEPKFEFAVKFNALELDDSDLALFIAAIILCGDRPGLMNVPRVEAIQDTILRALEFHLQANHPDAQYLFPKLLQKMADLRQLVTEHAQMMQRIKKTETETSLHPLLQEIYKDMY

In assay [17] the target is Bile acid receptor (Homo sapiens) (UniProt Q96RI1). In words: qHTS assay to identify small molecule antagonists of the farnesoid-X-receptor (FXR) signaling pathway (AID 743217; active = well fitted inhibition curve with a large enough effect in the signal ratio in the repeat runs, not every such curve was filed as active; the % refers to the signal ratio). In short, it runs like this:
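Test compounds are pin-transferred onto FXR-bla HEK 293T cells, then chenodeoxycholic acid is added at 50 uM final. After 16 h at 37 °C, LiveBLAzer B/G substrate is applied for 2 h at room temperature and fluorescence read.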

The target is the same in assay [18]. The assay can be described thus: qHTS assay to identify small molecule agonists of the farnesoid-X-receptor (FXR) signaling pathway (AID 743220; active = well fitted activation curve with a large enough effect in the signal ratio in the repeat runs, not every such curve was filed as active; the % refers to the signal ratio). In short, it runs like this:
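FXR-UAS-bla HEK 293T cells carrying a UAS-driven beta-lactamase reporter were plated for 5 h at 37C/5% CO2, then exposed to DMSO-dissolved Tox21 10K compounds for 16 h at 37C. A LiveBLAzer B/G FRET substrate was loaded for 2 h at room temperature before fluorescence reading.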

Assay [19] addresses Aryl hydrocarbon receptor (Homo sapiens) (UniProt P35869). In words: qHTS assay to identify small molecule that activate the aryl hydrocarbon receptor (AhR) signaling pathway (AID 743085).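 Also: HG2L7.5c1 human HepG2 liver cells with stably integrated DRE-driven firefly reporter; series mostly up to about 70 µM; nearly all actives have a fitted effect of over 15% in size.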 In short, it runs like this:
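Cell line HG2L7.5c1 (human hepatoma, 20× DRE-luc). Plated, 5 h 37C, compound/DMSO added, 24 h 37C. CellTiter-Fluor 30 min 37C → fluorescence; then ONE-Glo 30 min RT → luminescence.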

Assay [20] can be described thus: qHTS assay to identify small molecule that activate the aryl hydrocarbon receptor (AhR) signaling pathway - cell viability counter screen (AID 743086).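 Also: HepG2 liver cells carrying the AhR DRE luciferase reporter; series mostly up to about 70 µM; nearly all actives have a fitted effect of over 45% in size.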 In short, it runs like this:
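Cytotoxicity counter screen: CellTiter-Fluor signal (30 min, 37 C) in 4000 HepG2 cells/well carrying the DRE-luciferase reporter, following 24 h compound exposure at 37 C.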

Structures are written as SMILES. Results filed as inconclusive are left out. Activity calls are given as the source filed them. Unless noted, calls follow the shape of the dose curve; as a rule, active = well fitted curve in the direction sought with a large enough effect in the repeat runs; inconclusive = weak or mixed curves; inactive = no such curve, though single readings can be large; an effect the other way counts as inactive or inconclusive.

Vitamin D3 receptor (Homo sapiens), sequence (P11473 whole entry, looked up): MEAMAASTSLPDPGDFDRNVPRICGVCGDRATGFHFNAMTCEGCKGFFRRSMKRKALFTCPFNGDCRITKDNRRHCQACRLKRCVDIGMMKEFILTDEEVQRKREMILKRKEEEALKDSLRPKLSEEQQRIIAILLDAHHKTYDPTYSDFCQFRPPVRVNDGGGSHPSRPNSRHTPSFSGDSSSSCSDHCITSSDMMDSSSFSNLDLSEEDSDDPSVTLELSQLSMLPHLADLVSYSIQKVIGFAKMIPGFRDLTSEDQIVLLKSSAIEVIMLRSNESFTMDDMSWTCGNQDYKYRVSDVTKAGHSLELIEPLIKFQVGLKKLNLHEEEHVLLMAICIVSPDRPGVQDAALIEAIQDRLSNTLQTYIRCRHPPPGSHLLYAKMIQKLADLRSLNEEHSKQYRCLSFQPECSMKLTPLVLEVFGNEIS
Bile acid receptor (Homo sapiens), sequence (Q96RI1 whole entry, looked up): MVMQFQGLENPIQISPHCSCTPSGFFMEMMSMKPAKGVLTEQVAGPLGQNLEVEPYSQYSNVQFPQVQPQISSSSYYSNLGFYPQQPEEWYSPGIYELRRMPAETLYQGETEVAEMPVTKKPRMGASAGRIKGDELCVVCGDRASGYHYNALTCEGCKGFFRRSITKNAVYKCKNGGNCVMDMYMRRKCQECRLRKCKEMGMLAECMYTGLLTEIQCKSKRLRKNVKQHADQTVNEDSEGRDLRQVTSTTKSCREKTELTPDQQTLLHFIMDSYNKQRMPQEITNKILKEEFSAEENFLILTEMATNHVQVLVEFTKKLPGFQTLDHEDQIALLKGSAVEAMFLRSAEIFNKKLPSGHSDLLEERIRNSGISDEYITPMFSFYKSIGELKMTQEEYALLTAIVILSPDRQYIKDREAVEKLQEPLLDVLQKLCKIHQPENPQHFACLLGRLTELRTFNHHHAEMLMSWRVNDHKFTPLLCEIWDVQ
Aryl hydrocarbon receptor (Homo sapiens), sequence (P35869 whole entry, looked up): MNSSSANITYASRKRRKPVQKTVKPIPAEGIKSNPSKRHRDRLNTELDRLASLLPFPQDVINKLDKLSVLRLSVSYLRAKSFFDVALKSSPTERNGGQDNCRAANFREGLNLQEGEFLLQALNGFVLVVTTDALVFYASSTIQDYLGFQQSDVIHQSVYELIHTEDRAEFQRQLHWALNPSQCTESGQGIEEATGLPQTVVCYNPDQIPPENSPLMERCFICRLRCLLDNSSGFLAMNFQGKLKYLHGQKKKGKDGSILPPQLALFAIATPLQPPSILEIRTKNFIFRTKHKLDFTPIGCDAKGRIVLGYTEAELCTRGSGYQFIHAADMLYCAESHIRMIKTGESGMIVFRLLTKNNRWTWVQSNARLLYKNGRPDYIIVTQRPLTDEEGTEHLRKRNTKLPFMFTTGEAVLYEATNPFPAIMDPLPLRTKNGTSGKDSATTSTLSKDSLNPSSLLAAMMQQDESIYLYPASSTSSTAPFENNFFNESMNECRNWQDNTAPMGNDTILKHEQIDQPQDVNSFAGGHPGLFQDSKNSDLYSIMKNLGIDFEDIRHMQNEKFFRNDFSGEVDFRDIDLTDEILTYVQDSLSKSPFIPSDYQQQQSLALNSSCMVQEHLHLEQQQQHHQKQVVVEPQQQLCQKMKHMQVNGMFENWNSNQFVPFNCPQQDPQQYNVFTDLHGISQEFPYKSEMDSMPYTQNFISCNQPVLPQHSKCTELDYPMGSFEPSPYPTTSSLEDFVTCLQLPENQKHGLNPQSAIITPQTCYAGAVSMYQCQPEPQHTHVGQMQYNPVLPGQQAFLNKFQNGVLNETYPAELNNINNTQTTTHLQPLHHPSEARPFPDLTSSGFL

Take `C[C@H](N)C(=O)N[C@@H](C)C(=O)NC1[C@H]2CN(c3nc4c(cc3F)c(=O)c(C(=O)O)cn4-c3ccc(F)cc3F)C[C@@H]12` (stereo partly specified): the Potency entry in assay [1], in assay [2], in assay [5], in assay [6] and in assay [7] was “inactive” each time. For the same compound, the compound was classed as inactive in assay [3], in assay [4], in [8] and in assay [9].

Take `CC(C)(C)NCC(O)COc1ccc(NC(=O)NC2CCCCC2)cc1` (stereo unspecified): the Potency result in assay [10], in assay [11], in assay [12], in assay [1], in assay [13] and in assay [2] was “inactive” throughout. In addition, the Potency result in assay [5], in [14], in [15], in assay [6] and in assay [7] was “inactive” each time. Also, the compound was called inactive in assay [3], in assay [4], in [16], in [17], in assay [18] and in [8]. Further, in assay [9], the compound was classed as inactive.

Consider `CC(C)(Cc1c[nH]c2ccccc12)NCC(O)COc1ccccc1C#N` (stereo unspecified), for which the Potency result in assay [10], in assay [1] and in [14] was “inactive” each time. The call in assay [3], in assay [4], in [16], in assay [17] and in [18] was inactive.

Turning to `COc1ccnc2c1CCCCC2S(=O)c1nc2ccccc2[nH]1` (stereo unspecified), the Potency entry in assay [1], in assay [2], in [5], in [15], in assay [6] and in [7] was “inactive” each time. The Potency in assay [13] was 3.35 µM (active). Further, the compound was classed as inactive in assay [3], in [8] and in assay [9].

For the compound `CCC(=O)O[C@]1(C(=O)COC)[C@@H](C)C[C@H]2[C@@H]3CCC4=CC(=O)C=C[C@]4(C)C3(F)[C@@H](O)C[C@@]21C` (stereo partly specified), the Potency entry in assay [12], in assay [1], in assay [13], in assay [2], in assay [5] and in assay [14] was “inactive” throughout. Moreover, the Potency entry in assay [15], in [6] and in assay [7] was “inactive” each time. Further, the result in [4], in assay [16], in assay [17], in assay [18] and in assay [9] was inactive.

In the case of `O=C(C1CCCCC1)N1CC(=O)N2CCCc3ccccc3C2C1` (stereo unspecified), the Potency entry in [1], in [2], in assay [5], in assay [15], in assay [6] and in assay [7] was “inactive” throughout. In addition, the outcome in [4] and in assay [16] was inactive.

Regarding `Cc1ccc2ccccc2c1[N+](=O)[O-]`, the Potency result in assay [19], in [20], in assay [11], in assay [12], in [13] and in [2] was “inactive” in each case. Also, the Potency entry in assay [5], in assay [14], in [15], in assay [6] and in [7] was “inactive” throughout. Moreover, the compound was classed as inactive in [3], in assay [4], in assay [16], in assay [8] and in [9].

In the case of `O=C(c1ccco1)N1CCNCC1`, the Potency entry in [1], in [2], in [5], in [14], in assay [15] and in assay [6] was “inactive” each time. Further, in [7], the Potency result is “inactive”. Further, the compound was called inactive in assay [3], in assay [16], in assay [17] and in assay [18].

As to `CC/C=C/CCO`, the Potency result in assay [20], in assay [1], in assay [2], in assay [5], in assay [15] and in [6] was “inactive” in each case. Besides, the Potency result in [7] is “inactive”. Further, the call in assay [3], in [4], in assay [17], in assay [18] and in [8] was inactive.

As for `CCN(CC)CC(=O)OCC(=O)[C@@]1(O)CC[C@H]2[C@@H]3CCC4=CC(=O)CC[C@]4(C)[C@H]3[C@@H](O)C[C@@]21C`, the Potency entry in assay [1], in assay [13], in assay [2], in assay [5], in assay [15] and in [6] was “inactive” throughout. Also, the Potency result in [7] was “inactive”. Besides, the outcome in assay [3], in [4] and in [8] was inactive.

For the origin of these results see PubChem BioAssay (Tox21).
